# Laboratory results from PubChem BioAssay (NCI).
# The panel holds about 83,000 compounds, 20% with a hit somewhere; the sample as a whole holds those more often.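 For each line, cells grew in 96-well plates with the test compound present at a single concentration for 48 hours.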 Active and inactive are the calls of the source.
# Tested on: SK-MEL-5 melanoma
# Test: NCI-60 one-dose screen, 48 h (100 = growth as untreated, 0 = no growth, -100 = all killed)
# Settings: 10 µM unless noted
# Protocol: Growth inhibition of the SK-MEL-5 human tumor cell line is measured as a screen for anti-cancer activity. Cells are grown in 96 well plates and exposed to the test compound for 48 hours. Compounds are tested at a single concentration, which is 10^-5 M for most compounds. The reported endpoint is percent growth (GI% or GIPRCNT), where numbers from 0 - 100% represent growth inhibition, and numbers from -100% - 0 represent cell death. For example, a value of 40 represents 60% growth inhibition. A value of 0 means no net growth occurred over the course of the experiment. A value of -40 indicates 40% of cells at the beginning of the experiment died by the end of the experiment. A value of -100 means all cells are dead at the end of the experiment.
# NCI-60 Human Tumor Cell Lines Screen was performed using the standard one-dose NCI protocol, which is described in more detail at https://dtp.cancer.gov/discovery_development/nci-60/default.htm.
# Compounds with GIPRCNT values below 10 were considered active. Activity score was based on GIPRCNT using the following formula: […]
# Score is 0 for GIPRCNT values of 100 or above, 50 for GIPRCNT values of 0, and 100 for GIPRCNT values of -100.
row,SMILES,growth
1,CC(=O)N(C)C1=Nc2ccc(Cl)cc2C(c2ccccc2)=[N+]([O-])C1,105% (inactive)
2,C=CCN1C(=O)C(CC)(CCC(C)C)C(=O)NC1=S (stereo not given),105% (inactive)
3,O=C1NC(=O)C(Cc2ccccc2)(Cc2ccccc2)C(=O)N1,109% (inactive)
4,CC(C)(NC(=O)c1nn(CCCCCF)c2ccccc12)c1ccccc1,90.3% (inactive)
5,Nc1ccc([N+](=O)[O-])c2c1Oc1ccccc1O2,96.7% (inactive)
6,CCOC(=O)/C=C(\C)Nc1ccc(N/C(C)=C/C(=O)OCC)c2c1Oc1ccccc1O2,79.9% (inactive)
7,CC(=O)O[C@H]1CCC2(C)C(=CCC3C2CCC2(C)/C(=N/OC(=O)c4ccc(N(CCCl)CCCl)cc4)CCC32)C1 (stereo not given in full),73.2% (inactive)
8,COc1ccc(/C=C(/C(=O)N2CCCC2)c2cc(OC)c(OC)c(OC)c2)cc1N,20% (inactive)
9,O=C(Nc1ccc(S(=O)(=O)F)cc1)Oc1ccccc1,96.3% (inactive)
10,CC1(C)N=C(N)N=C(N)N1c1ccc(CNC(=O)Nc2ccc(S(=O)(=O)F)c(Cl)c2)c(Cl)c1,24.1% (inactive)
11,CC12CCC3C(CC=C4CC(O)CCC43C)C1C/C(=C\N1CCOCC1)C2=O (stereo not given),99.1% (inactive)
12,O=C1NC(=S)NC(=O)C1=Cc1ccccc1,98.7% (inactive)
13,Oc1ccc(O)c2c1C1(Cl)C(Cl)=C(Cl)C2(Cl)C1(Cl)Cl,42.3% (inactive)
14,c1ccc(-c2ccc3ccccc3[o+]2)cc1,88.8% (inactive)
15,COc1ccc2c(c1)NC1=C(C(=O)OC1)C2c1cc(OC)c(OC)c(OC)c1 (stereo not given),-49.1% (active)
16,CCCCCCCCCCCCOc1ccc(C(=O)Oc2ccc(CSP3(=O)OCC4OC(n5cnc6c(N)ncnc65)C(F)C4OP(=O)(O)OCC4OC(n5ccc(=O)[nH]c5=O)C(F)C4O3)cc2)cc1 (stereo not given),109% (inactive)
17,c1cnc2c(c1)ccc1ncccc12,104% (inactive)
18,CCC(C)[C@H]1O[C@]2(C=C[C@@H]1C)C[C@@H]1C[C@@H](C/C=C(\C)[C@@H](OC3C[C@H](OC)C(O[C@H]4C[C@H](OC)[C@@H](O)[C@H](C)O4)[C@H](C)O3)[C@@H](C)/C=C/C=C3\CO[C@@H]4[C@H](O)C(C)=C[C@@H](C(=O)O1)[C@]34O)O2 (stereo not given in full),-79.2% (active)
19,COc1cc[c]([Hg][Cl])cc1,30.5% (inactive)
20,ClCCN(CCCl)c1nc(Cl)c(C2CC(c3ccc(Cl)cc3)=NN2c2cc(Cl)cc(Cl)c2)s1 (stereo not given),115% (inactive)

row,SMILES,growth
1,O=C(C(=O)N1CCCC1)c1cn(CCCCCn2cc(C(=O)C(=O)N3CCCC3)c3ccccc32)c2ccccc12,75.9% (inactive)
2,Cc1ccccc1O,106% (inactive)
3,C/C(=N/OC(=O)N(C)C)c1ccc(Cl)cc1Cl,103% (inactive)
4,[Br][Pb]([c]1ccccc1)([c]1ccccc1)[c]1ccccc1,-100% (active)
5,CC(=O)[O][Hg][CH2]C1(C)COC(C)([CH2][Hg][O]C(C)=O)CO1 (stereo not given),-35.9% (active)
6,CO[C@@H]1[C@H](OC(=O)NC(=O)CCl)CC[C@]2(CO2)[C@H]1[C@@]1(C)O[C@@H]1CC=C(C)C,55.4% (inactive)
7,O=C1NC(=O)C(=Cc2cn(Cc3ccccc3)c3ccccc23)C(=O)N1,101% (inactive)
8,CC(=O)[O][Hg][c]1nc2c(c(=O)n(C)c(=O)n2C)n1C,90.8% (inactive)
9,CC1(C)N=C(N)N=C(N)N1c1ccc(OCCCCOc2ccc(S(=O)(=O)F)cc2)c(Cl)c1,9.68% (active)
10,COc1ccc(C(c2ccc(OC)cc2)C(Cl)(Cl)Cl)cc1,80.2% (inactive)
11,CC1(C)N=C(N)N=C(N)N1c1ccc(OCCCCNC(=O)Nc2cccc(S(=O)(=O)F)c2)c(Cl)c1,25.9% (inactive)
12,CCCC(C)(C)c1ccc2c(c1)OC(C)(C)[C@@H]1CC=C(C)C[C@@H]21,102% (inactive)
13,Cc1ccc(C[As+](c2ccccc2)(c2ccccc2)c2ccccc2)cc1,-65.3% (active)
14,O=C1NC(=O)C(CN2C(=O)C3(c4ccccc42)[C@H](Cl)C(=O)N3c2ccccc2)C(=O)N1 (stereo not given in full),78.6% (inactive)
15,Fc1ccc(C2=NN(c3ccccc3)C(c3sc(N(CCCl)CCCl)nc3Cl)C2)cc1 (stereo not given),83.2% (inactive)
16,CC(C)CCC1(CCO)C(=O)NC(=S)NC1=O,105% (inactive)
17,O=C(O)c1cccc(CCl)c1,113% (inactive)
18,S=P(Nc1ccccc1)(Nc1ccccc1)c1ccccc1,92.1% (inactive)
19,Cc1cc([N+](=O)[O-])c(Cl)cc1NS(=O)(=O)c1ccccc1,43.6% (inactive)
20,CC(C)[C@]12O[C@H]1[C@@H]1O[C@]13[C@]1(O[C@H]1C[C@H]1C4=C(CC[C@@]13C)C(=O)OC4)[C@@H]2OC(=O)OC(C)(C)C,-2.1% (active)
